Results as given in ChEMBL document CHEMBL3433997, “St. Jude Leishmania screening dataset” (2016).

Key:
Type in all cases: functional
[1] = molecular target: Solute carrier family 2, facilitated glucose transporter member 1 (Homo sapiens) (UniProt P11166); experiment: ST_JUDE_LEISH: Cytotoxicity at 2uM final concentration against transgenic Leishmania Mexicana promastigotes LmGLUT1 that are glucose transport deficient and complemented with the human glucose transporter GLUT1. Activity is measured by DNA content using SYBR green in vitro
Chain of Solute carrier family 2, facilitated glucose transporter member 1 (Homo sapiens) (P11166 whole entry): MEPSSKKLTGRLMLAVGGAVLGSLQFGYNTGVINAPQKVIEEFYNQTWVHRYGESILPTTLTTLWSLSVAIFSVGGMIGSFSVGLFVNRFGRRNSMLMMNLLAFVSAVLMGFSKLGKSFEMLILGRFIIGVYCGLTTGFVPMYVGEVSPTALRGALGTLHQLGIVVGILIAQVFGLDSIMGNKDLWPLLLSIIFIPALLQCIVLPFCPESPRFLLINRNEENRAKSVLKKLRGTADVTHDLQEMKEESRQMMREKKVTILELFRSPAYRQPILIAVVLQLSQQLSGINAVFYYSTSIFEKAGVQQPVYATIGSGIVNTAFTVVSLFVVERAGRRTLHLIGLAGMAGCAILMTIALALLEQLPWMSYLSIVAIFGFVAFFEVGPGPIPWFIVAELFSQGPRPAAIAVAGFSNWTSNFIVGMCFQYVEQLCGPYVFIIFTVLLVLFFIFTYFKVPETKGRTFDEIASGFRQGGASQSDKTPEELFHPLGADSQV

[2] = molecular target: Hexose transporter 1 (Plasmodium falciparum) (UniProt O97467); experiment: ST_JUDE_LEISH: Cytotoxicity at 2uM final concentration against transgenic Leishmania Mexicana promastigotes LmPfHT that are glucose transport deficient and complemented with the Plasmodium falciparum hexose transporter. Activity is measured by DNA content using SYBR green in vitro
[3] = molecular target: Glucose transporter (Leishmania mexicana) (UniProt O61059); experiment: ST_JUDE_LEISH: Cytotoxicity at 2uM final concentration against transgenic Leishmania Mexicana promastigotes LmGT2 that are glucose transport deficient and complemented with the L. Mexicana glucose transporter 2. Activity is measured by DNA content using SYBR green in vitro

SMILES	inhibition [1] [%]	inhibition [2] [%]	inhibition [3] [%]
CCCC1(NC[C@@H](O)[C@H](Cc2ccccc2)NC(=O)c2cc(NCC)cc(N3CCCCS3(=O)=O)c2)CCCCC1	-0.81	0.97	4.36
OC1CCCN(Cc2ccc(-c3cccc(-c4nc5cc(F)ccc5[nH]4)c3)cc2)C1 (stereo unspecified)	7.7	7.1	5.69
COc1nc2c(CCN3CC[C@H](NCc4ccc5c(c4)NC(=O)CO5)[C@H](O)C3)c(Cl)cnc2cc1F	6.64	7.74	4.24
O=C(/C=C/c1cccc(OC(F)(F)F)c1)NCCCCCN1CCC(c2c[nH]c3ccccc23)CC1	1.81	0.75	-2.1
COc1nc2c(N3CCN(CCNCc4ccc5c(n4)NC(=O)CO5)CC3)ccnc2cc1F	4.21	2.44	0.39
CN(C)CCNCc1cccc(-c2ccc3c(Nc4ccc(F)cc4Cl)ccnc3c2)c1	3.59	3.29	5.03
CN(C)Cc1cccc(-c2cnc(N)c(-c3nc4cc(S(C)(=O)=O)ccc4[nH]3)c2)c1	2.57	5.29	3.97
CCCNCc1ccc(-c2ccc(CNC3Cc4ccccc4C3)cc2)nc1	-0.04	2.5	1.53
CC(C)CC(=O)NC1CCN(Cc2c(-c3cccs3)nc3ccccc3c2C(=O)N[C@@H](C)C2CCCCC2)CC1	6.03	4.72	4.36
Oc1cc(Nc2ccnc3cc(-c4ccc(CN5CCCCC5)o4)ccc23)c(Cl)cc1F	3.23	6.46	3.68
C=CCn1c(=N)c(C(=O)NCc2ccc(F)cc2)cc2c(=O)n3cccc(C)c3nc21	3.56	3.45	2.22
N#Cc1cccc(NC(=O)Nc2cccc(-c3cccc(-c4nc5cc(C(F)(F)F)ccc5[nH]4)c3)c2)c1	2.08	1.85	3.18
CCC(C)NCc1c(O)ccc2c(CNC(C)CC)c(O)ccc12 (stereo unspecified)	2.24	3.63	2.13
CC(C)NCc1cccc(-c2cccc(NC(=O)c3cccc(Cl)c3)c2)c1	-0.03	0.9	4.05
c1ccc2c(c1)ncn2-c1ccnc(Nc2ccncc2)n1	6.4	6.42	6.75
O=C(CSc1nnc(O)n1Cc1ccccc1)Nc1ccccc1-c1ccccc1	5.26	6.12	5.02

SMILES	inhibition [1] [%]	inhibition [2] [%]	inhibition [3] [%]
COc1cc2nc(-c3ccccc3)nc(N3CCN(CC(=O)N4CCCC4)CC3)c2cc1OC	3.46	1.22	4.86
c1cc(C2=NC3CCCCC3N2)ccc1OCCCCCOc1ccc(C2=NC3CCCCC3N2)cc1 (stereo unspecified)	2.83	5.62	1.28
O=C(NCCN1CCC(c2ccncc2)CC1)c1ccc(Nc2nccc(Nc3ccc(Oc4ccccc4)cc3)n2)cc1	-0.62	-0.94	-1.34
CCC(CC)NCc1c(O)ccc2c(CNC(CC)CC)c(O)ccc12	-1.88	-0.71	-1.57
c1ccc(-c2cc(NCCNc3cc(-c4ccccc4)nc4ccccc34)c3ccccc3n2)cc1	-1.99	6.2	15.2
CC(C)C[C@H](NC(=O)c1cc2ccccc2s1)C(=O)N[C@H]1CCN(Cc2ccc(OC3CCN(C)C3)c(Cl)c2)C1 (stereo partly specified)	1.48	2.37	-0.19
CCNc1cc(C(=O)N[C@@H](Cc2ccccc2)[C@H](O)CNCCc2ccccc2)cc(N2CCCCS2(=O)=O)c1	-0.52	-0.67	-3.28
CCCCN1CCN(Cc2cccc(NC(=O)c3ccc(Cl)c(Cl)c3)c2)CC1	13.4	10.1	10.5
CC(C)CN1CCN(CCNc2c3ccccc3nc3ccccc23)CC1	83	83.1	81.3
Cc1ccc(O)cc1Nc1ccnc2cc(-c3ccccn3)ccc12	5.99	4.26	3.28
Cc1noc(C)c1-c1ccc2c(Nc3ccccc3C(C)(C)C)c(C(=O)NCc3ccc(C(F)(F)F)cc3)cnc2c1	3.44	5.41	3.69
O=C(/C=C/c1ccc(Cl)c(Cl)c1)NC1CCC(CN2CCC(c3coc4ccccc34)CC2)CC1 (stereo unspecified)	-1.76	1.76	-1.87
CN1CCN(CC2(Nc3nccc(NCCc4cn(C)c5ccccc45)n3)CCCCC2)CC1	0.99	1.78	-1.09
Nc1nc(N)c2c(Cc3ccc(Br)cc3)cccc2n1	2.61	4.39	3.75
O=C(NC1CCN(Cc2ccccc2)CC1)c1ccc(-c2nc3cc(F)c(F)cc3[nH]2)s1	3.16	3.84	5.72
CCNc1cc(C(=O)N[C@@H](Cc2ccccc2)[C@H](O)CNCc2cc(C#N)ccc2OC)cc(N2CCCC2=O)c1	9.4	9.23	9.67
